# Measurements from PubChem BioAssay (NCI).
# This is part of a sample that, as a whole, favours compounds with a hit. Of some 83,000 tested, about 20% had one in any assay.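 Results are percent growth after 48 hours of single-concentration exposure. 100 means growth as in untreated cells, lower positive values show inhibition; negative values down to -100 show cell death.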 Values without a mark were called inactive. How the source made its calls: active means growth percent below 10; inactive means the rest.
# System: MDA-MB-468 breast
# Test: NCI-60 one-dose screen, 48 h (100 = growth as untreated, 0 = no growth, -100 = all killed)
# Conditions: 10 µM unless noted
row,SMILES,growth
1,Cc1ccc(-c2c3c(N)nc(-c4ccncc4)nc3nc3c2c(C)nn3-c2ccccc2)cc1,43.6%
2,CCCCCCCCn1ccc2cc(NC(=O)CN3CCN(c4nc(C)cc(N5CCCCC5)n4)CC3)ccc21,73.2%
3,COC(=O)Nc1ccc(-c2nc(-c3cccc(OC)c3)c(-c3ccnc(Br)c3)[nH]2)cc1,39.1%
